Data taken from PubChem BioAssay (NCATS).
Several values for one entry are separate records, joined by “and”; a condition that tells them apart may be missing. Identical values can stand only once. Records with an inconclusive call do not appear. Entries that show only a call come without a potency. Unmarked numbers belong to inactive results. Activity calls are given as the source filed them. Calls follow the shape of the dose curve; as a rule, active = well fitted cell-killing curve with a large enough effect; inconclusive = small, poorly fitted or top-dose-only effect; inactive = no such curve, though single readings can be large or run the other way.

Assay: qHTS of pediatric cancer cell lines to identify multiple opportunities for drug repurposing: Primary screen for NB1643 cells (AID 1347099); also: nearly all actives have a fitted effect of over 50% in size
Details: NB1643 neuroblastoma viability, CellTiter-Glo luminescence, 48 h; series mostly up to 46 µM; activity change, negative = cytotoxic: at the top concentration
From the text: Drug repurposing or repositioning has been offered as a strategy for drug development in oncology programs. This approach has special potential for childhood cancers and other rare or orphan diseases, where the expected return on new drug development has been a disincentive to pharmaceuticals. […] In this project we exploit the poly-pharmacology of drugs to discover new indications via phenotypic screening of a panel of 19 well-characterized cell lines derived from solid tumors seen in children and adolescents. The goal is to identify approved drugs with previously unrecognized anticancer properties that has the potential to reveal new mechanisms and biological processes involved in carcinogenesis or drug resistance. We employed a titration-based paradigm (quantitative high-throughput screening or qHTS), where all compounds were tested at multiple concentrations for their effect on cell viability. Concentration-response curves (CRCs) were derived directly from the primary screen, and both potency and efficacy values were used to identify compounds with robust bioactivity profiles. We screened the NIH Chemical Genomics Center (NCGC) Pharmaceutical Collection (NPC) and Mechanism Interrogation Plate (MIPE) small molecule collections of approved and investigational compounds against these cell lines; and measured metabolically active cells after 48 hours of compound treatment as a proxy for cell viability. […] Assay Submitter: Nathalia J. Martinez, National Center for Advancing Translational Sciences, National Institutes of Health, Rockville, MD, USA; email: natalia.martinez@nih.gov Shen, M et al. Quantitative high-throughput phenotypic screening of pediatric cancer cell lines identifies multiple opportunities for drug repurposing. Oncotarget 2017 Dec 19;9(4):4758-4772. PMID 29435139.
The cells were obtained from University of North Carolina (UNC), Pediatric Preclinical Testing Program (PPT), and Coriell Institute (CI). qHTS cell viability assay: Cells were assayed in growth media at a density of 500-1,000 cells/well. Five microliters of cells were dispensed into 1,536-well, white, solid-bottom, TC-treated plates (Greiner Bio One) using a multidrop dispenser and incubated at 37 degrees C, 5% CO2, under a humidified atmosphere for 5 hours. Twenty-three nanoliters of compounds and controls (neutral control DMSO or positive control bortezomib at final concentration of 2.3 µM) were subsequently transferred by Kalypsys pintool. For primary screens, the MIPE collection was tested at 11-point dilutions (final concentrations range from 0.78 nM to 46 µM) and the NPC collection at 8-point dilutions (final concentrations range from 0.59 nM to 46 µM). Compounds tested in follow-up screens were assayed at 11-point dilutions. Cells were incubated for 48 hours, followed by addition of 3 µL of CellTiter-Glo (Promega). After a 15 min incubation at room temperature, samples were analyzed for luminescence intensity using a ViewLux High-throughput CCD imager equipped with clear filters.
Potency is read from the fitted curve at half-maximal effect.

SMILES | activity change, negative = cytotoxic | Potency
CC1(C)[C@H](C(=O)O)N2C(=O)C[C@H]2S1(=O)=O | 12.7% | –
CCC(=O)O[C@]1(C(=O)CCl)[C@@H](C)C[C@H]2[C@@H]3CCC4=CC(=O)C=C[C@]4(C)[C@@]3(F)[C@@H](O)C[C@@]21C | – | inactive
CCOC(=O)c1ccc(OC(=O)CCCCCN=C(N)N)cc1 | – | inactive
CC1=CC(=O)c2ccccc2C1=O | – | 16.6 µM (active)
CCCOc1ccc(C(=O)OCCN(CC)CC)cc1N | – | inactive
CCn1cc(C(=O)O)c(=O)c2cc(F)c(N3CCN(C)CC3)cc21 | – | inactive
CC(C)(C#N)c1cc(Cn2cncn2)cc(C(C)(C)C#N)c1 | – | inactive
CC(C)C[C@H](NC(=O)[C@H](CCc1ccccc1)NC(=O)CN1CCOCC1)C(=O)N[C@@H](Cc1ccccc1)C(=O)N[C@@H](CC(C)C)C(=O)[C@@]1(C)CO1 | – | 42.2 nM (active) and 52.6 nM (active)
Cc1nnc(C(=O)NC(C)(C)c2nc(C(=O)NCc3ccc(F)cc3)c(O)c(=O)n2C)o1 | – | inactive
CCCCc1oc2ccc(NS(C)(=O)=O)cc2c1C(=O)c1ccc(OCCCN(CCCC)CCCC)cc1 | – | 18.7 µM (active)
CCOC(=O)c1ccc(C#Cc2ccc3c(c2)C(C)(C)CCS3)nc1 | -4.81% | –
NC(=O)N1c2ccccc2CC(=O)c2ccccc21 | – | inactive
CC(C)OC(=O)C(C(=O)OC(C)C)=C1SC=CS1 | – | inactive
CC(C)OC(=O)OCOP(=O)(CO[C@H](C)Cn1cnc2c(N)ncnc21)OCOC(=O)OC(C)C | – | inactive
COc1ccc2c(c1)c(CC(=O)OCC(=O)O)c(C)n2C(=O)c1ccc(Cl)cc1 | – | inactive
C[C@@H](NCCCc1cccc(C(F)(F)F)c1)c1cccc2ccccc12 | -7.68% | –
CCN[C@H]1C[C@H](C)S(=O)(=O)c2sc(S(N)(=O)=O)cc21 | – | inactive
CCN1CCCC1CNC(=O)c1cc(S(N)(=O)=O)ccc1OC (stereo not given) | 16.5% | –
CC[C@H](NC(C)C)[C@H](O)c1ccc(O)c2[nH]c(=O)ccc12 | – | inactive
Clc1ccccc1CN1CCc2sccc2C1 | -29.3% | –

SMILES | activity change, negative = cytotoxic | Potency
N[C@@H](C(=O)N[C@@H]1C(=O)N2C(C(=O)O)=C(Cl)CS[C@H]12)c1ccccc1 | – | inactive
Cc1oc(=O)oc1CN1CCN(c2cc3c(cc2F)c(=O)c(C(=O)O)c2n3C(C)S2)CC1 (stereo not given) | -14.3% | –
CC1=C(C(=O)O)N2C(=O)[C@@H](NC(=O)C(N)c3ccccc3)[C@H]2SC1 (stereo not given in full) | 35.1% | –
O=C(N[C@H](CO)[C@H](O)c1ccc([N+](=O)[O-])cc1)C(Cl)Cl | – | inactive
COc1cccc(N(C)C(=S)Oc2ccc3c(c2)CCCC3)n1 | 0% | –
Nc1nc(N)nc(-c2cc(Cl)ccc2Cl)n1 | – | inactive
CN(CCOc1ccc(CC2SC(=O)NC2=O)cc1)c1ccccn1 (stereo not given) | 17.4% | –
CS(=O)(=O)c1ccc([C@@H](O)[C@@H](CO)NC(=O)C(Cl)Cl)cc1 | 2.83% | –
CN1CCN(c2c(F)cc3c(=O)c(C(=O)O)cn4c3c2OCN4C)CC1 | – | inactive
CC1=NN(c2ccccc2)C(=O)C1 | – | inactive
O=C(O)CCn1c2c(c3ccccc31)C[C@H](NS(=O)(=O)c1ccc(F)cc1)CC2 | 3.34% | –
CCOCC(O)COc1ccc(NC(=O)CC[S+](C)C)cc1 (stereo not given) | – | inactive
Cn1c(=O)c2c(ncn2CC(O)CO)n(C)c1=O (stereo not given) | 13.9% | –
CCn1cc(C(=O)O)c(=O)c2cc(F)c(N3CCNCC3)cc21 | – | inactive
CNC(=O)c1cc(Oc2ccc(NC(=O)Nc3ccc(Cl)c(C(F)(F)F)c3)cc2)ccn1 | – | 4.69 µM (active)
C[C@@H]1CN(c2c(F)c(N)c3c(=O)c(C(=O)O)cn(C4CC4)c3c2F)C[C@H](C)N1 | – | inactive
OC(Cn1cncn1)(Cn1cncn1)c1ccc(F)cc1F | – | inactive
O=C(O)C1CCCN(CCC=C(c2ccccc2)c2ccccc2)C1 (stereo not given) | 5% | –
CCN(CC)CC#CCOC(=O)C(O)(c1ccccc1)C1CCCCC1 (stereo not given) | -8.79% | –
CCOc1cc(N)c(Cl)cc1C(=O)NCC1CN(Cc2ccc(F)cc2)CCO1 (stereo not given) | 5.26% | –
